Each structure is given as a SMILES string. Among all 85,000 compounds or so, about 5,100 (6%) were called active.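 Rule for the calls: active = viability at or below 40%; inactive = viability above 40%.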 Many of the other results were omitted from the sample, so actives are more common in it than they were.

This assay is described as follows: proliferation blockers of H69AR lung cancer cells, primary screen, cell-based, human, 86K library (AID 598).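 Note: multidrug resistant small cell line overexpressing MRP-1 efflux transporter; 100% = mean luminescence of untreated control wells.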 Particulars: H69AR lung tumor viability, ATP luminescence, 72 h; at 10 µM; active compounds read low.
What is called viability is a read-out of living cells in per cent, often relative to untreated cells. Turning to `CCCCN(CC)CCNC(=O)c1[nH]c(C)c(C(C)=O)c1C`, the viability is 101% (inactive).

Take `CC(=O)c1ccc(Oc2cc(C)nc(-n3nc(C)cc3C)n2)cc1`: the viability was 23.4% (active). In the case of `CC(O)CN(Cc1ccc(Cl)cc1)CC(C)O` (stereo not given) it was 100% (inactive); in that of `FC(F)(F)c1cc(-c2ccco2)nc(NCc2ccc(Cl)cc2)n1`, 101% (inactive); in that of `c1nnc2c3c4c(sc3ncn12)CCC4`, 39% (active). Next, `CCCCN1C(=O)/C(=C2/C=CC=CN2C)SC1=S`: 90.2% (inactive); `CCN(CC)S(=O)(=O)c1ccc2c3c(cccc13)C(=O)S2`: 69% (inactive).

Turning to `O=C(Nc1ccc(S(=O)(=O)N2CCc3ccccc3C2)cc1)c1ccccc1`, the viability was 69% (inactive). In the case of `O=S(=O)(N1CCCCC1)N1CCNCC1` it was 100% (inactive); in that of `Cc1cccc2cc(C#N)c(N3CCCC3)nc12`, 100% (inactive). Turning to `COc1ccc(CN2CN(C(C)C)CSC2=S)cc1`, the viability is 0.67% (active).

`O=c1c2ccccc2nc(N/N=C/c2ccccc2)n1O`: the viability is 46.3% (inactive). Next, `Cc1[nH]n(-c2cccc(Cl)c2)c(=O)c1-c1ccc(Cl)cc1`: 109% (inactive). On to `CCCC(=O)N1c2ccccc2NC2=C(C(=O)CCC2)C1c1ccc(F)cc1` (stereo not given), for which the viability was 92.9% (inactive). In the case of `CCOc1ccccc1N=C1NC(=O)CS1` it was 85.9% (inactive); in that of `O=C(Oc1ccccc1C(=S)N1CCCCC1)c1cc([N+](=O)[O-])cc([N+](=O)[O-])c1`, 94.3% (inactive).

Take `CCCCNC(=O)C1CCCN(S(=O)(=O)c2ccc(S(=O)(=O)NCC(C)C)cc2)C1` (stereo not given): the viability is 90.8% (inactive). Regarding `O=C(c1cc(-c2cccs2)on1)N1CCCCC1`, the viability was 97.2% (inactive). In the case of `Cc1cc(NC(=O)CS(=O)(=O)c2cn(C)c3ccccc23)no1` it was 78.6% (inactive).

On to `CC(=O)NC1=NN(C(C)=O)C(C)(c2ccc(Cl)s2)S1` (stereo not given), for which the viability was 17.3% (active).

As for `O=C(CSCc1ccccc1)N1CCc2ccccc21`, the viability is 84.8% (inactive). For the compound `COc1ccc(S(=O)(=O)Nc2ccc3oc(C)c(C(C)=O)c3c2)cc1`, the viability was 18.7% (active). In the case of `Cc1ccc(C(C(=O)NC2CCCC2)N(Cc2ccco2)C(=O)CCC(=O)Nc2ccccn2)cc1` (stereo not given) it was 69.7% (inactive); in that of `CS(=O)(=O)n1nc(-c2ccccc2)nc1NCc1ccco1`, 96.7% (inactive).

`CC(C)C(OC(=O)c1cccs1)C(=O)NC1CCCCC1` (stereo not given): the viability was 101% (inactive).

Turning to `O=C(COC(=O)c1ccc(Oc2ccccc2)cc1)Nc1nnc(-c2ccccc2)o1`, the viability is 58.7% (inactive).

As to `COC(=O)CCSc1cc([N+](=O)[O-])cc2c1c(C1OCCS1)nn2-c1ccccc1` (stereo not given), the viability was 98.2% (inactive).

As to `C=CCn1c(SCC(=O)/C(C#N)=C(\C)N)nc2sc(C)c(C)c2c1=O`, the viability was 6.3% (active).

In the case of `CCn1c(/C=C/c2ccc([N+](=O)[O-])o2)nc2ccccc2c1=O`, the viability is 6.55% (active). For `CCn1c(SCC(=O)Nc2ccc(S(=O)(=O)Nc3onc(C)c3C)cc2)nnc1-c1ccccc1`, the viability was 98.3% (inactive).

As for `C=CCn1c(SCc2c(C(=O)OC)sc(N)c2C(=O)OC)nnc1-c1ccc(Cl)cc1`, the viability is 45.2% (inactive).

For `O=C(Nc1cc(-c2nn(CC(=O)N3CCCCC3)c(=O)c3ccccc23)ccc1N1CCOCC1)c1ccc(Cl)cc1`, the viability was 93.1% (inactive).

Regarding `CC(C)(C)c1ccc(C(=O)NCCC(=O)NCc2ccco2)cc1`, the viability is 87.7% (inactive). Next, `Cc1ccc(F)c(NC(=O)CCc2ccccc2)c1`: 97.8% (inactive); `C=CCc1ccc(OCCOc2cccc(/C=N/n3cnnc3)c2)c(OC)c1`: 80.3% (inactive); `O=C(CCN1c2ccccc2Sc2ccccc21)Nc1ccccc1`: 70.8% (inactive). Next, `O=C(NCCOc1ccccc1)c1ccccc1`: 91.4% (inactive); `CCOC(=O)c1cc2cc(-c3c(C(=O)OCC)oc4cc(O)cc(O)c4c3=O)ccc2o1`: 16.6% (active). On to `O=C(CSc1nc2cc3c(cc2c(=O)n1CCC1=CCCCC1)OCO3)NCc1ccco1`, for which the viability was 36.1% (active). Turning to `C=CCO/N=C(\C)c1c(O)c(C)c(-c2ccccc2)n(-c2ccccc2)c1=O`, the viability is 96.7% (inactive).

Regarding `Cc1cc(C)cc(N(CC(=O)Nc2c(C)n(C)n(-c3ccccc3)c2=O)S(C)(=O)=O)c1`, the viability is 93.1% (inactive). In the case of `COc1ccccc1NC(=O)C1=C(C)Nc2nnnn2C1c1cccc(Br)c1` (stereo not given) it was 45.1% (inactive).

On to `Brc1ccc(-c2nnc(-c3ccccc3)o2)o1`, for which the viability was 90% (inactive). Regarding `COc1ccc(NC(=O)Nc2ccc3nc(C)c(C)nc3c2)cc1`, the viability was 90.7% (inactive). In the case of `Cc1ccc(SC(=O)COc2ccc(C)c(C)c2)cc1` it was 16.4% (active); in that of `Cc1cccc(NC(=O)N(Cc2cc3cc(C)cc(C)c3[nH]c2=O)CC2COCCO2)c1` (stereo not given), 47% (inactive); in that of `CC1=NN(/C(=N\c2nnc(C)s2)Nc2ccccc2)[C@H](c2ccc(C)cc2)S1`, 56.5% (inactive). For `Clc1ccc(Nc2nc(-c3cccs3)cs2)nc1`, the viability was 31.8% (active). Next, `CCOC(=O)N1CCN(C(=O)CN(C2CCCCC2)S(C)(=O)=O)CC1`: 84.9% (inactive). In the case of `O=S1(=O)C=C(SCCN2CCCC2)c2ccccc21` it was 74.3% (inactive); in that of `CC(C)OC(=O)CN1C(=O)c2ccccc2C1=O`, 98% (inactive). Next, `COc1ccc(/C(N)=N/OC(=O)Oc2ccccc2)cc1`: 82.6% (inactive). Take `Cc1c(Br)cc(C(=O)N2CCCCCC2)c(C)c1C`: the viability was 85.9% (inactive).

Turning to `COc1ccc(-n2nnnc2SCC(=O)c2ccc(OC)c(OC)c2)cc1`, the viability was 92% (inactive). As to `CCOC(=O)c1sc(C)c2c1NC(C)(c1cccc3ccccc13)NC2=O` (stereo not given), the viability is 103% (inactive). Next, `CCCNC(=O)CN(Cc1ccccc1F)S(=O)(=O)c1ccc(C)cc1`: 98.5% (inactive); `CCC(C)Sc1nc2c(c(=O)[nH]c(=O)n2C)n1CC(O)COc1cccc2ccccc12` (stereo not given): 30.7% (active). Next, `CC1CCc2c(sc(NC(=O)c3ccc(Cn4cc(Br)cn4)o3)c2C(N)=O)C1` (stereo not given): 101% (inactive); `COc1ccccc1NC1=NC2(CCCC2)N=C(N)N1`: 91.5% (inactive). As for `COc1ccccc1NC(=O)c1ccc(C)s1`, the viability is 92.7% (inactive).

(Values after PubChem BioAssay AID598 (SRMLSC, 2007).)
